The values below come from ChEMBL document CHEMBL4513216, “Probing the Open Global Health Chemical Diversity Library for Multistage-Active Starting Points for Next-Generation Antimalarials” (ACS Infect Dis, 2020).

The whole screen tested about 68,000 compounds, of which about 2,700 (4%) showed an effect of 50% or more. Shown is part of a subset that was picked to be rich in strong results.

This test deals with Plasmodium berghei. As to the kind of experiment: Screen against P. berghei liver stage (PbLuc), transformed with Luciferase, at 2uM. It counts as functional, HepG2. The settings on record: tested at 2 uM.
For the compound `CCc1sc(C(=O)Nc2cnn(CC(N)=O)c2)cc1C`, the INHIBITION was 2.51%.
`CC(C)OCc1cccc(CNc2cnn(C)c(=O)c2Cl)c1`: the INHIBITION was 4.18%.
`Cc1cnc(C(=O)N2C[C@@H]3CC[C@H]2CN(c2cnccn2)C3)cn1`: the INHIBITION came to 53.98%.
Regarding `CN(C)C[C@@H]1OC[C@H]2CN(Cc3ccoc3)CC[C@H]21`, the INHIBITION is recorded as 0.13%.
In the case of `COCCN1CCC2(CC1)CN(C(=O)c1cccs1)CCO2`, the INHIBITION was 57.31%.
Then `COc1cccc(-c2noc(C3CCN(CC4CCCCC4)C3)n2)c1` (stereo not given), with 30.29%.
The result for `CN(C)[C@@H]1CN(C(=O)COc2cccc(F)c2)C[C@H]1O` reads -0.83%; that for `Cc1nccc(NCc2cc3n(n2)CCCN(C(=O)C2CCC2)C3)n1`, 55.7%; that for `Cc1cn2nc(N3CCCC3C(=O)N3CCOCC3)sc2n1` (stereo not given), -11.41%.
The result for `Cc1occc(=O)c1OCc1noc(C(=O)NC(C)C)n1` reads 2.06%.
Take `Cc1noc(CCCC(=O)NC(C)c2ccc(Cl)s2)n1` (stereo not given): the INHIBITION was determined as 15.4%.
The result for `O=C(Cc1n[nH]c2ccccc12)N1CCCC1Cn1cccn1` (stereo not given) reads -36.73%; that for `O=C(c1cccc(-n2cnnc2)c1)N1C[C@@H](O)[C@H](N2CCOCC2)C1`, -8.04%; that for `COCc1ncc(-c2nccn2CCn2cnnc2)cn1`, -0.15%.
The result for `Cn1nc(CN2CCOCC2)c2c1CN(Cc1ccsc1)C2` reads 57.85%; that for `CCOc1cccc(CCNC(=O)Cc2ccn[nH]2)n1`, 14.82%; that for `CSc1ccc(C(=O)C2CCCN(C(=O)CCn3cncn3)C2)cc1` (stereo not given), 55.25%.
In the case of `CCn1cc(S(=O)(=O)Nc2nc3c(s2)CCCC3)cn1`, the INHIBITION came to 23.02%.
Then `Cc1nc(C2CCCN(C(=O)c3ccoc3)C2)no1` (stereo not given), with -3.64%; and `Cc1ccc(CN2CCC3(CC2)NC(=O)CC3c2ccccc2)s1` (stereo not given), with 57.85%.
The result for `CC(=O)N1C[C@H]2CCCN(Cc3ccc(C)o3)[C@H]2C1` reads -41.73%; that for `Cc1nc(C)n(CC2CCCN(Cc3noc(C)n3)C2)n1` (stereo not given), 17.31%; that for `NC(=O)CN1CCCN(C(=O)c2ccc(SC(F)F)cc2)CC1`, 2.31%.
Then `COc1cc(-c2nc3c([nH]2)CCCNC3=O)ccc1O`, with -58.91%.
`COCCc1noc(CN2CC(C)(c3ccccc3)CCC2=O)n1` (stereo not given): the INHIBITION was found to be -12.84%.
`CCN(CC)C(=O)CNC(=O)N1CCC(c2ccc(OC)cc2)C1` (stereo not given): the INHIBITION is reported as 26.44%.
The result for `CN1CCC(N(C)c2ccccc2CNCc2ccco2)CC1` reads 24.6%; that for `CCCn1nc2c(cc1=O)CN(Cc1c(C)noc1C)CC2`, 44.37%.
Regarding `O=c1cc(N2CCNCC2)cnn1Cc1noc(C2CCCC2)n1`, the INHIBITION is on record as 41.84%.
`CC(C)Cn1cncc1-c1nc2c([nH]1)CC(C)(C)CNC2=O`: the INHIBITION amounted to -54.78%.
As for `Cc1ncc(C(=O)N2CCCC2(C)C(=O)N2CCOCC2)c(C)n1` (stereo not given), the INHIBITION came out at -14.73%.
Then `Cn1c(-c2ccccc2Cl)nc2cc(C(=O)NCCOCCO)cnc21`, with 2.7%; and `Cc1noc(C)c1CN(C)CC(c1cccs1)N1CCOCC1` (stereo not given), with 43.7%; and `O=C(NCc1ccccc1)C1CN(c2ccccn2)CCO1` (stereo not given), with 82.2%.
Regarding `CCNC(=O)NC1CN(Cc2ccncc2Cl)C[C@@H]1OC` (stereo not given in full), the INHIBITION is -0.98%.
Regarding `Cc1n[nH]c(C2CN(CC(=O)NCCc3ccccc3)CCO2)n1` (stereo not given), the INHIBITION came out at 19.43%.
Then `O=C(c1c[nH]cn1)N1CCC(F)(F)C2(CCN(c3ncccn3)C2)C1` (stereo not given), with 38%; and `CCN1CCO[C@@H]2CN(C(=O)NCc3ccccc3)CC[C@@H]2C1`, with 0.15%.
The result for `NC(=O)C1CCCN1Cc1cccc(NC(=O)c2cc(Cl)cc(Cl)c2)c1` (stereo not given) reads 3.14%; that for `CN(Cc1ccccc1)C(=O)CN1CCCC(Cn2cncn2)C1` (stereo not given), 45.5%; that for `O=C(CC1CCc2ccccc21)NC1(C(=O)O)CCCC1` (stereo not given), 16.93%.
For `CCc1nc(CN2CCOC(CN(CC)c3cccnn3)C2)cs1` (stereo not given), the INHIBITION came out at -24.11%.
Then `CC(C)CCN1CC2(CCN(C3CCCOC3)CC2)OC1=O` (stereo not given), with 57.47%; and `O=C(NCc1ccco1)N1CCN(Cc2ccc3c(c2)CCO3)CC1`, with 9.17%; and `Cc1cnc(N)c(C(=O)C2CCN(C(=O)C3CCC3)CC2)c1`, with 61.16%.
The result for `C[C@@H]1CN(C(=O)CCc2nncn2C)CC[C@@]1(O)C1CCC1` reads 12.43%; that for `O=C(c1ccco1)N1CCOCC2(CCN(C3CCOCC3)C2)C1` (stereo not given), -68.56%.
Then `Cc1ncc2c(n1)CN(CC(=O)Nc1cc(C)on1)CC2`, with 31.57%; and `Cc1cc(C)cc(N2CCN(Cc3cccc(CCN)c3)CC2=O)c1`, with 10.92%.
As for `CC(C)OCc1ncn2c1CN(Cc1cccs1)CCC2`, the INHIBITION turned out to be 16.22%.
The result for `COc1ccc(-c2ccc(C(=O)NCCCC(N)=O)c(F)c2)c(F)c1` reads 53.81%; that for `CC(C)c1n[nH]c(C2CN(C(=O)c3cc4c(s3)CCC4)CCO2)n1` (stereo not given), 10.53%.
On to `CCCc1ccc(C(=O)N2Cc3c(Cn4ccnc4)nn(C)c3C2)cc1`, for which the INHIBITION is 1.81%.
The result for `Cc1ccc(-n2ncc(C(=O)N(C)C3CCN(C)CC3)c2N)cc1C` reads -11.1%.
Regarding `Cc1ccc(C(=O)N(C)Cc2cscn2)c(=O)[nH]1`, the INHIBITION came out at 44.39%.
Then `CCn1cc(NC(=O)C2CCN(CC(=O)NC(C)(C)CC)CC2)cn1`, with 7.13%; and `CC[C@@H](CO)Nc1nccc(-c2c[nH]c3cc(C(=O)OC)ccc23)n1`, with 17.01%; and `Cc1ccc2nc(C(=O)N3CCCC[C@]4(C)NC(=O)CCC[C@H]34)cn2c1`, with 55.74%.
For the compound `Cc1cnc(CN2CCCC(c3cc(C)[nH]n3)C2)cn1` (stereo not given), the INHIBITION was found to be 43%.
On to `CNC(=O)C1CCC(NC(=O)c2cc(C3CC3)n(C(C)(C)C)n2)CC1` (stereo not given), for which the INHIBITION was 37%.
The result for `CC(C)c1nn(C)c(N(C)C)c1CNCc1ccc2c(c1)OCCO2` reads 66.2%; that for `c1ccc(Cn2cc3c(n2)C(COCC2CC2)OCC3)nc1` (stereo not given), 7.73%.
In the case of `COc1ccc(F)cc1C(=O)N1CCCC(CNS(C)(=O)=O)C1` (stereo not given), the INHIBITION amounted to -42.84%.
The result for `COCCn1/c(=N\C(=O)CN(C)S(C)(=O)=O)sc2cc(Cl)ccc21` reads 52.05%.
In the case of `Cc1csc(C2CCCN(C(=O)Cn3ccccc3=O)C2)n1` (stereo not given), the INHIBITION turned out to be 42.29%.
Take `Cc1noc(C)c1S(=O)(=O)N1CCC(Oc2ccccn2)CC1`: the INHIBITION turned out to be -11.22%.
The result for `OCC1CCCCN1Cc1cc(O)c2cccc(F)c2n1` (stereo not given) reads 24.36%.
Take `CCn1nc(C)c(NC(=O)CN2CCN(C(C)=O)CC2)c1C`: the INHIBITION is listed as 53.77%.
For `CC(NC(=O)c1ccoc1)C(=O)N(C)Cc1ccsc1` (stereo not given), the INHIBITION is recorded as -56.89%.
Then `Cc1cccc(CN2CCc3onc(CO)c3C2)n1`, with 52.12%.
Take `CC(C)(C)c1cnc(CNc2cccc(Cn3cnnc3)c2)o1`: the INHIBITION is given as -3.4%.
Then `COc1cccc(C2c3c(n[nH]c3C)N=C3COC(=O)C32)c1OC` (stereo not given), with -35.07%; and `COCCN1C[C@@H]2CC[C@H]1CN(C(=O)CCc1c(C)nn(C)c1C)C2`, with -23.17%; and `CCc1csc(C2CCCN(C(=O)C3=NN(CC)C(=O)CC3)C2)n1` (stereo not given), with 3.9%.
Then `Cc1cnc(N)c(C(=O)C2CCN(C(=O)c3ccccc3F)CC2)c1`, with 21.37%; and `CCN1CCN(C(=O)c2scnc2C)CC1`, with -25.82%.
As for `CCc1noc(CNC2CCCN(Cc3noc(C4CC4)n3)C2)n1` (stereo not given), the INHIBITION stood at 30.29%.
Turning to `CN(C)C(=O)CCCS(=O)(=O)Cc1cc(Cl)c2c(c1)OCO2`, the INHIBITION was 27.5%.
Then `O=C(NCC1(O)CCC1)NC(c1cc(F)ccc1F)C1CC1` (stereo not given), with -5.74%; and `CCN1CCN(c2ccc(CNC(=O)c3cc(C)on3)cn2)CC1`, with 23.24%; and `CC(C)(C)c1cc(C[C@H]2CNCC[C@H]2CC(=O)N2CCCCC2)no1`, with -13.88%.
`COC(=O)CNC(=O)c1sccc1N(C)S(=O)(=O)c1ccc(Cl)cc1`: the INHIBITION worked out at 3.38%.
Take `Cc1cc(CN2CCC(CNC(=O)c3ccc(C#N)cc3)C2)[nH]n1` (stereo not given): the INHIBITION turned out to be 39.57%.
In the case of `Cc1cc(C(=O)N2CCCC(n3ccnc3C)C2)c(C)s1` (stereo not given), the INHIBITION was -0.55%.
Then `Cc1cn(CC(=O)NC2CCN(C(=O)C3CC3)CC2)c2ccccc12`, with 41.44%; and `CCNC(=O)c1ncn2c1CN(C)S(=O)(=O)c1ccccc1-2`, with -64.43%.
The result for `CCN1CCC12CCN(C(=O)c1ccsc1)C2` (stereo not given) reads 13.75%; that for `O=C(NCc1cccs1)[C@H]1CC[C@@H]2[C@@H](CCN2c2ncccn2)O1`, -23.39%.
On to `O=C1N(CC2CC2)CCC12CCCN(c1ncc(F)cn1)C2` (stereo not given), for which the INHIBITION stood at -14.61%.
On to `O=C(C1CCCCC1)N1CCC2(CC1)CNCc1ccccc12`, for which the INHIBITION is 31.27%.
On to `O=C1NCC2(CCN(C(=O)c3ccc4c(c3)CCCO4)CC2)O1`, for which the INHIBITION is listed as 50.59%.
Turning to `CCn1c(C2CCN(C(=O)c3cc(CC(C)C)on3)CC2)nn(C)c1=O`, the INHIBITION worked out at -5.44%.
Then `CN1CCC2(COCc3cnc(N4CCOCC4)nc32)C1` (stereo not given), with 18.97%.
As for `CC(C)C(=O)N1CCC12CCCN(C(=O)c1ccccc1)C2` (stereo not given), the INHIBITION is -1.55%.
The result for `Cc1ccc(S(=O)(=O)Nc2ccc(-n3nnn(C)c3=O)cc2)cc1` reads -2.66%; that for `CNC(=O)CCS(=O)(=O)Cc1cc(Cl)c2c(c1)OCCCO2`, 19%.
For the compound `Cc1ccc(CN2CCC3(CCC(=O)N3CC(=O)N(C)C)CC2)s1`, the INHIBITION came to 22.71%.
Consider `COc1ccc(C2CC(=O)NCc3nc4ccccn4c32)cn1` (stereo not given), for which the INHIBITION was 54.3%.
Then `O=C(Cc1ccc(O)c(F)c1)N1CCN(CC2CC2)[C@@H]2CS(=O)(=O)C[C@@H]21`, with 30.42%.
Then `Cc1nc(C)n(CC2CN(Cc3cccc4ccccc34)CCO2)n1` (stereo not given), with -53.98%; and `Cc1nc(CN(C)C2CCN(CCn3cc(C#N)cn3)C2)no1` (stereo not given), with -27.5%; and `Cc1ccnn1CCC(=O)N1CCC(c2cnccn2)CC1`, with 55.74%.
In the case of `O=C(C1CCC1)N1CCCn2nc(CNc3ncccn3)cc2C1`, the INHIBITION was 52.47%.
The result for `Cc1cccc(CNc2n[nH]c(C)n2)c1` reads 14.11%.
`Cn1c(C2CC2)nc2c1CCN(CC(=O)Nc1nncs1)C2`: the INHIBITION turned out to be 22.51%.
For `CCOC(=O)Cc1csc(NC(=O)c2cc(=O)c(OC)c[nH]2)n1`, the INHIBITION is given as -5.51%.
The result for `COCCOc1ccccc1C(=O)NCCN(C)C(C)C` reads 27.5%; that for `COc1ccccc1C(=O)Nc1ccc(OC2CCN(C)CC2)cc1`, 56.93%; that for `Cc1nc(CN2CCCN(C(=O)CCc3ccco3)CC2)cs1`, 11.2%.
Consider `Cc1ccc(N2CCN(C(=O)CCc3n[nH]c(C)n3)CC2=O)cc1`, for which the INHIBITION is 19.75%.
Then `COc1ccc2c(c1)CCN2Cc1nc2c(cnn2C)c(=O)[nH]1`, with 52.17%; and `CC(C)(C)c1n[nH]c(C2CN(C(=O)CCc3ccco3)CCO2)n1` (stereo not given), with 0.74%.
Then `CNC(=O)C1=NOC2(CCN(Cc3nccs3)C2)C1` (stereo not given), with 5.9%; and `CCc1nnc(NC(=O)N(CCOC)Cc2ccc(C)o2)s1`, with 83.98%.
The result for `CC(=O)NC(Cc1c[nH]c2cc(F)ccc12)C(=O)Nc1nonc1C` (stereo not given) reads 46.43%.
